BoNT A protease – blocks Botulinum neurotoxin A light chain protease; multiplex microsphere protease substrate cleavage, flow cytometry; 360,000 tested, 0.17% active; AID 588499; inhibition, % at 10 µM; further: plate controls were buffer without enzyme for full effect and enzyme alone for no effect
Bead autofluor – compound fluorescence in toxin protease inhibitor counterscreen; compound autofluorescence counterscreen, microsphere flow cytometry; active compounds read high; fluorescence intensity (no concentration beside the values); 360,000 tested, 3.1% active; in the data active means fluorescence intensity above about 16000; inconclusive means no clear call, values can overlap the other calls
BJeLR lethal – kills HRASV12-expressing BJeLR cells; BJeLR (HRASV12) viability, CellTiter-Glo ATP luminescence, 48 h; inhibition, % (test concentration not listed); 300,000 tested, 0.17% active; AID 1554; in the data active means inhibition above about 50%; inconclusive means no clear call, values can overlap the other calls
BoNT F protease – blocks Botulinum neurotoxin F light chain protease; Multiplex microsphere protease cleavage assay, flow cytometry; inhibition, % at 10 µM; 360,000 tested, 0.22% active; in the data active means inhibition above about 35%, passing the limit was not always enough; inconclusive means no clear call, values can overlap the other calls; further: plate controls were buffer without enzyme for full effect and enzyme alone for no effect
Anthrax LF inh2 – blocks Bacillus anthracis lethal factor protease; inhibition, % at 10 µM; 360,000 tested, 0.12% active; multiplex microsphere protease cleavage assay, LF; P15917; AID 588501; further: plate controls were buffer without enzyme for full effect and enzyme alone for no effect
SARS 3CLpro inh – SARS-CoV 3CLpro protease inhibition. AID 1706. inhibition, % at 6 µM. 290,000 tested, 0.14% active. recombinant SARS-CoV 3CLpro, quenched FRET peptide cleavage; in the data active means inhibition above about 12%
* = called active by the depositor. The list is not random: actives were taken first. Their share in the collection is about 3.6%. Unless noted, no stated cut-off is given here; in the data, active means inhibition above about 30%; inconclusive means no clear call, values can overlap the other calls; inactive means below that.

`C=CCn1c(SCC(=O)Nc2ccc3c(c2)OCCO3)nnc1-c1ccco1` gave BoNT A protease -1, Bead autofluor 16334*, BJeLR lethal -1, BoNT F protease 1, Anthrax LF inh2 -3 and SARS 3CLpro inh 3.
For CC(C)NS(=O)(=O)c1ccc(OCC(=O)NCCC2=CCCCC2)cc1 the results were BoNT A protease 0, Bead autofluor 11035, BJeLR lethal 15, BoNT F protease 0, Anthrax LF inh2 -1 and SARS 3CLpro inh -3.
`COC(=O)c1ccccc1S(=O)(=O)Oc1ccc(-c2ccc(C(=O)O)cc2)cc1` gave BoNT A protease -3, Bead autofluor 3745, BJeLR lethal 0, BoNT F protease 37*, Anthrax LF inh2 -14 and SARS 3CLpro inh 8.
CCOc1cc(/C=C2\CN(CC)C/C(=C\c3ccc(O)c(OCC)c3)C2=O)ccc1O was read as BoNT A protease -4, Bead autofluor 3288, BJeLR lethal 57*, BoNT F protease -3, Anthrax LF inh2 -15 and SARS 3CLpro inh 0.
For CCn1cc(C(=O)NCCc2ccccc2)c(=O)c2cc(S(=O)(=O)N(C)C)ccc21 the results were BoNT A protease 0, Bead autofluor 3863, BJeLR lethal 2, BoNT F protease -2, Anthrax LF inh2 -11 and SARS 3CLpro inh -8.
`Cc1cccc2c1NC(=O)/C2=C\C(=O)c1cccs1` gave BoNT A protease inconclusive, Bead autofluor 23425*, BJeLR lethal 24, BoNT F protease -5, Anthrax LF inh2 -2 and SARS 3CLpro inh -1.
Screening CCN1C(=O)/C(=C/N2CCc3ccccc3C2)SC1=S returned BoNT A protease -50, Bead autofluor 16177*, BJeLR lethal -5, BoNT F protease inconclusive, Anthrax LF inh2 -5 and SARS 3CLpro inh 7.
`CC(C)(C)NC1=CC(=O)OC12CCCCC2` gave BoNT A protease 1, Bead autofluor 23197*, BJeLR lethal 10, BoNT F protease 0, Anthrax LF inh2 -2 and SARS 3CLpro inh 1.
`O=S(=O)(Cc1ccccc1)NCc1ccccn1` gave BoNT A protease -1, Bead autofluor 21025*, BJeLR lethal 2, BoNT F protease 1, Anthrax LF inh2 3 and SARS 3CLpro inh -1.
For Cc1nn(C(C)C(=O)NNC(=S)Nc2ccc(F)cc2)c(C)c1[N+](=O)[O-] (stereo not given) the results were BoNT A protease -2, Bead autofluor 24064*, BJeLR lethal -14, BoNT F protease -1, Anthrax LF inh2 -1 and SARS 3CLpro inh 0.
O=C(CCCn1c(=S)[nH]c2cc3c(cc2c1=O)OCO3)N1CCN(c2ccccn2)CC1 was read as BoNT A protease inconclusive, Bead autofluor 19027*, BoNT F protease 9, Anthrax LF inh2 -1 and SARS 3CLpro inh -5.
Screening CC(=O)OC1CC(C)N(C(=O)c2ccccc2)c2ccc(C)cc21 (stereo not given) returned BoNT A protease -5, Bead autofluor 25080*, BJeLR lethal -2, BoNT F protease -8, Anthrax LF inh2 -2 and SARS 3CLpro inh -1.
`Cc1cccc(NC(=O)/C=C/c2ccc([N+](=O)[O-])s2)c1` gave BoNT A protease 1, Bead autofluor 2160, BJeLR lethal 83*, BoNT F protease -6, Anthrax LF inh2 -1 and SARS 3CLpro inh 3.
For Cc1ccc(C(=O)Nc2ccccc2C(=O)O)cc1S(=O)(=O)NC1CCCCC1 the results were BoNT A protease 4, Bead autofluor 4898, BJeLR lethal -3, BoNT F protease 1, Anthrax LF inh2 -3 and SARS 3CLpro inh 5.
`COc1ccc(-c2nnc(SCC(=O)N3CCC(Cc4ccccc4)CC3)o2)cc1OC` gave BoNT A protease 0, Bead autofluor 22436*, BJeLR lethal 4, BoNT F protease -3, Anthrax LF inh2 -5 and SARS 3CLpro inh 0.
For CC(C)(C)c1ccccc1OCC(=O)Nc1ncn[nH]1 the results were BoNT A protease -1, Bead autofluor 9364, BJeLR lethal -12, BoNT F protease -9, Anthrax LF inh2 9 and SARS 3CLpro inh -6.
Screening Cc1ccc(C2Nc3ccc4ccccc4c3C3=C2C(=O)CC(C)(C)C3)o1 (stereo not given) returned BoNT A protease 3, Bead autofluor 21585*, BJeLR lethal -3, BoNT F protease 1, Anthrax LF inh2 -8 and SARS 3CLpro inh 1.

From PubChem BioAssay
